For five molecules, outcome and AC50 results are on record in PubChem BioAssay (EPA / NIEHS).

Experiment [1] in a line: ATG_M_61_CIS: Attagene CIS-FACTORIAL HepG2 Assay for M61 Transcription Factor (Internal Marker) (AID 2282937; active = hit-call score of the fitted dose curve at least 0.9, where 1 is the maximum; inactive = score below 0.9). The conditions noted are these: HepG2 Attagene CIS-FACTORIAL M61 internal marker reporter; actives raise or lower the signal. The gist of the method: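 Transfect HepG2 with MRTUs; dose 24 h; isolate RNA; reverse-transcribe with DNase I treatment; PCR-amplify, FAM-label and cut with HpaI for 2 h at 37 C; resolve by CE. Bidirectional fitting against DMSO.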

A short description of experiment [2]: ATG_EGR_CIS: Attagene CIS-FACTORIAL HepG2 Assay for human Early Growth Response 1 (EGR1) (AID 2282938; active = hit-call score of the fitted dose curve at least 0.9, where 1 is the maximum; inactive = score below 0.9). The conditions noted are these: HepG2 Attagene CIS-FACTORIAL EGR reporter mRNA; actives raise or lower the signal. The gist of the method: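 After a 24 h treatment of transiently transfected HepG2 cells, total RNA was reverse-transcribed and reporter sequences PCR-amplified, labelled and run on capillary electrophoresis. Reporters sit under cis-regulatory promoters sensing endogenous factors.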

A short description of experiment [3]: ATG_GRE_CIS: Attagene CIS-FACTORIAL HepG2 Assay for human Glucocorticoid Response Elements (GRE) (AID 2282947; active = hit-call score of the fitted dose curve at least 0.9, where 1 is the maximum; inactive = score below 0.9). As to conditions: HepG2 GRE cis-reporter, Attagene multiplex mRNA; actives raise or lower the signal. The gist of the method: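 HepG2 cells transiently transfected with multiple cis-promoter reporter units measure endogenous TF activity; 24 h compound exposure. Reporter mRNA quantified by RT-PCR, FAM labelling, HpaI digestion and capillary electrophoresis; bidirectional fit vs DMSO baseline.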

A short description of experiment [4]: ATG_M_06_CIS: Attagene CIS-FACTORIAL HepG2 Assay for M06 Transcription Factor (Internal Marker) (AID 2282950; active = hit-call score of the fitted dose curve at least 0.9, where 1 is the maximum; inactive = score below 0.9). The conditions noted are these: HepG2 Attagene CIS-FACTORIAL M06 internal marker reporter; actives raise or lower the signal. The gist of the method:
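Read-out is fluorescence of labelled reporter cDNA fragments resolved by capillary electrophoresis after RT-PCR. Cells: HepG2 carrying transfected cis-promoter reporter units, treated 24 h. Gain or loss of signal fitted relative to DMSO.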

Experiment [5] in a line: ATG_PPRE_CIS: Attagene CIS-FACTORIAL HepG2 Assay for human Peroxisome Proliferator-activated Response Element (PPRE) (AID 2282958; active = hit-call score of the fitted dose curve at least 0.9, where 1 is the maximum; inactive = score below 0.9). The conditions noted are these: HepG2 PPRE cis-element reporter, Attagene transcription factor profiling; actives raise or lower the signal. A digest of the protocol: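 PPRE activity in HepG2: transient cis-reporter transfection, 24 h compound incubation, reporter mRNA by RT-PCR and CE fluorescence; gain/loss fitted against DMSO.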

Experiment [6] is described as follows: ATG_TGFb_CIS: Attagene CIS-FACTORIAL HepG2 Assay for human Transforming Growth Factor (TGF) (AID 2282967; active = hit-call score of the fitted dose curve at least 0.9, where 1 is the maximum; inactive = score below 0.9). As to conditions: HepG2 Attagene CIS TGFb reporter, mRNA transcription; actives raise or lower the signal. A digest of the protocol: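 Transient MRTU transfection of HepG2 (FuGene 6). Dose 24 h. TriZol RNA, oligo(dT) RT, PCR, 6-FAM primer extension, HpaI cut, CE. Bidirectional fit, DMSO = baseline.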

The nature of experiment [7]: ATG_M_19_TRANS: Attagene TRANS-FACTORIAL HepG2 Assay for M19 Transcription Factor (Internal Marker) (AID 2282974). As to conditions: HepG2 Attagene TRANS-FACTORIAL M19 internal marker reporter. A digest of the protocol:
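Transfected HepG2 (GAL4-UAS MRTUs), 24 h compound, TriZol RNA, DNase-treated RT, reporter PCR, FAM label, HpaI digest, CE fluorescence; gain vs DMSO.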

In experiment [8] the target is Hepatocyte nuclear factor 4-alpha (Homo sapiens) (UniProt P41235). The experiment can be described thus: ATG_HNF4a_TRANS: Attagene TRANS-FACTORIAL HepG2 Assay for human Hepatocyte Nuclear Factor 4 alpha (HNF4a) (AID 2282982). As to conditions: HepG2 HNF4a transactivation reporter, mRNA readout. The gist of the method: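 HepG2 cells transiently transfected with multiplexed GAL4-UAS reporter units responsive to chimeric NR-GAL4 proteins; compound exposure 24 h. Reporter mRNA quantified by RT-PCR, 6-FAM labelling, HpaI digestion and capillary electrophoresis; gain of signal versus DMSO baseline.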
Sequence of Hepatocyte nuclear factor 4-alpha (Homo sapiens) (P41235 whole entry, looked up, the tested form may be a part): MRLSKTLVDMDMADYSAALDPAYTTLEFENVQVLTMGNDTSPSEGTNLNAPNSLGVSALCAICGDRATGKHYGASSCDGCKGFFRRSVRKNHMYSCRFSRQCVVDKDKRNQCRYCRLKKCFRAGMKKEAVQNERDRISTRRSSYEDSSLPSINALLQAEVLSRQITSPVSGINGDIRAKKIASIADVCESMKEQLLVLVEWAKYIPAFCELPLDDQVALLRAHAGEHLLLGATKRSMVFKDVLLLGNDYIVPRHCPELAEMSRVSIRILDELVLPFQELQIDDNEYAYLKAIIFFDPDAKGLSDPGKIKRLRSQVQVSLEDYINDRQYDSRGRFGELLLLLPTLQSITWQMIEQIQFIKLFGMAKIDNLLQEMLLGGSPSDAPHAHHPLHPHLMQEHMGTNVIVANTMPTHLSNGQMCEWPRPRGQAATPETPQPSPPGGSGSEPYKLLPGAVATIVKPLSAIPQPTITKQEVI

Experiment [9] concerns the target Nuclear respiratory factor 1 (Homo sapiens) (UniProt Q16656). Put plainly: ATG_NRF1_CIS: Attagene CIS-FACTORIAL HepG2 Assay for human Nuclear Respiratory Factor 1 (NRF1) Orphan Gene (AID 2282987; active = hit-call score of the fitted dose curve at least 0.9, where 1 is the maximum; inactive = score below 0.9). As to conditions: HepG2 NRF1 cis-element reporter, Attagene multiplex; actives raise or lower the signal. A digest of the protocol: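 Measured: fluorescent reporter-specific RT-PCR products from transfected HepG2 cells, separated by capillary electrophoresis. Exposure lasted 24 h. Analysis used bidirectional curve fitting with DMSO as negative control.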

Experiment [10] concerns the target Cellular tumor antigen p53 (Homo sapiens) (UniProt P04637). Put plainly: TOX21_p53_BLA_p2_ratio: Tox21 HCT-116 p53 Agonism Beta-lactamase Assay, Ratio, Phase 2 (AID 2283592). A digest of the protocol:
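Gain-of-signal p53 agonism was scored from the beta-lactamase FRET ratio (460/530 nm, 405 nm excitation) in HCT116 cells treated 16 h at 37C, 5% CO2, with DMSO serving as negative control and baseline.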

Experiment [11] has the same target. The experiment can be described thus: TOX21_p53_BLA_p3_ratio: Tox21 HCT-116 p53 Agonism Beta-lactamase Assay, Ratio, Phase 3 (AID 2283596). A digest of the protocol: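 HCT116 p53-bla cells (4000/well) given compound in DMSO (217-fold dilution) after 5 h, incubated 16 h at 37C. CCF4-AM substrate 2 h at room temperature; 460/530 nm emission ratio, gain fitted against DMSO.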

The target is the same in experiment [12]. Put plainly: TOX21_p53_BLA_p5_ratio: Tox21 HCT-116 p53 Agonism Beta-lactamase Assay, Ratio, Phase 5 (AID 2283599). The gist of the method: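 HCT-116 cells carrying a p53-inducible beta-lactamase reporter were seeded at 4000 cells/well and dosed after 5 h with compound in DMSO (217-fold dilution). After 16 h at 37C, CCF4-AM substrate was added for 2 h, and the 460/530 nm emission ratio was scored as gain-of-signal versus DMSO.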

Experiment [13] can be described thus: TOX21_p53_BLA_p5_viability: Viability Assessment in the Tox21 HCT-116 p53 Agonism Beta-lactamase Assay, Phase 5 (AID 2283600). The gist of the method:
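After the 460/530 nm beta-lactamase measurement, the wells received an ATP-detection luciferase reagent; signal was read 30 min later at RT. Compound treatment lasted 16 h on cells pre-incubated 5 h post-seeding.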

In experiment [14] the target is Cellular tumor antigen p53 (Homo sapiens) (UniProt P04637). The experiment can be described thus: TOX21_p53_BLA_p4_ratio: Tox21 HCT-116 p53 Agonism Beta-lactamase Assay, Ratio, Phase 4 (AID 2283601). A digest of the protocol:
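HCT116 cells carrying an inducible beta-lactamase reporter were plated at 4000 cells/well, rested 5 h, then exposed to compounds in DMSO (217-fold dilution) for 16 h at 37C. CCF4-AM substrate was loaded 2 h at room temperature; 460/530 nm emission ratio scored gain-of-signal versus DMSO.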

Experiment [15] is described as follows: ATG_RORE_CIS: Attagene CIS-FACTORIAL HepG2 Assay for human RAR-related Orphan Receptor Element (RORE) (AID 2282959; active = hit-call score of the fitted dose curve at least 0.9, where 1 is the maximum; inactive = score below 0.9). As to conditions: HepG2 Attagene cis-factorial RORE reporter, mRNA; actives raise or lower the signal. The gist of the method:
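A 24-hour exposure of transfected HepG2 hepatoma cells precedes RNA isolation and reporter RT-PCR. Labeled products are digested with HpaI and resolved by capillary electrophoresis, with gain or loss of signal scored relative to DMSO.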

The nature of experiment [16]: ATG_M_06_TRANS: Attagene TRANS-FACTORIAL HepG2 Assay for M06 Transcription Factor (Internal Marker) (AID 2282983).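 Also: reporter transcript level by RT-PCR then capillary electrophoresis fluorescence.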 The conditions noted are these: HepG2 Attagene TRANS M06 internal marker reporter. The gist of the method: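 Cells: HepG2, transient multi-reporter transfection. Exposure: 24 h. Detection: RT-PCR, 6-FAM labelling, HpaI digestion (2 h, 37 °C), capillary electrophoresis. Baseline: DMSO.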

Experiment [17] is described as follows: ATG_NFI_CIS: Attagene CIS-FACTORIAL HepG2 Assay for human Nuclear Factor I (NFI) (AID 2282989; active = hit-call score of the fitted dose curve at least 0.9, where 1 is the maximum; inactive = score below 0.9). As to conditions: HepG2 cis-regulatory reporter, NFI response element transcription; actives raise or lower the signal. A digest of the protocol: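 Transient MRTU transfection of HepG2 → 24 h chemical dosing → total RNA, oligo(dT) RT → PCR, 6-FAM primer extension, HpaI cut → capillary electrophoresis. Endpoint fitted bidirectionally relative to DMSO.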

In experiment [18] the target is Nuclear receptor subfamily 1 group I member 2 (Homo sapiens) (UniProt O75469). Put plainly: ATG_PXR_TRANS: Attagene TRANS-FACTORIAL HepG2 Assay for human Pregnane X Receptor (PXR) (AID 2283008). A digest of the protocol: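 HepG2 cells transiently transfected with multiple reporter units, here a PXR-GAL4 chimera driving a GAL4-UAS reporter; 24 h compound exposure. Reporter mRNA measured by RT-PCR, FAM labelling and capillary electrophoresis; gain of signal fitted against DMSO baseline.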
Sequence of Nuclear receptor subfamily 1 group I member 2 (Homo sapiens) (O75469 whole entry, looked up, the tested form may be a part): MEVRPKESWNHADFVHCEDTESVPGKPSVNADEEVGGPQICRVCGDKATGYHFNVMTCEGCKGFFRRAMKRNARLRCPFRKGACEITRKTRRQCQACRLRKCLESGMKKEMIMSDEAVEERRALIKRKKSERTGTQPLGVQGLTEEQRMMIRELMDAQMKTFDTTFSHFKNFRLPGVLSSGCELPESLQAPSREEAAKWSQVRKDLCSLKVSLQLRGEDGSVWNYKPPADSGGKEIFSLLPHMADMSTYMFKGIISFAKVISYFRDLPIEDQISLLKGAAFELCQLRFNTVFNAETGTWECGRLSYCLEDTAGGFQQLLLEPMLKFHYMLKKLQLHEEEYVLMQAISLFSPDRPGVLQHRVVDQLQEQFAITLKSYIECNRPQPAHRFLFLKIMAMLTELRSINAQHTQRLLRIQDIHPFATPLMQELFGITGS

Experiment [19] addresses Retinoic acid receptor RXR-alpha (Homo sapiens) (UniProt P19793). Put plainly: ATG_RXRa_TRANS: Attagene TRANS-FACTORIAL HepG2 Assay for human Retinoid X Receptor alpha (RXRa) (AID 2283012). The gist of the method: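 HepG2 cells transiently transfected with multiplexed GAL4-UAS reporter units and chimeric NR-GAL4 fusions, dosed 24 h. Reporter mRNA measured by RT-PCR, FAM labelling, HpaI digestion and capillary electrophoresis; gain-of-signal fitted relative to DMSO baseline.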

Experiment [20] deals with human Retinoid X Receptor beta (RXRb), RXRB (gene 6257) (UniProt P28702). The experiment can be described thus: ATG_RXRb_TRANS: Attagene TRANS-FACTORIAL HepG2 Assay for human Retinoid X Receptor beta (RXRb) (AID 2283013). The gist of the method:
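HepG2 cells transiently transfected with multiplexed reporter units driven by GAL4-UAS and exogenous chimeric NR-Gal4 proteins; treated 24 h. Reporter mRNA measured by RT-PCR, 6-FAM labelling and capillary electrophoresis; gain-of-signal fitted versus DMSO baseline.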

“And” between values parts separate entries of the source, which are not always exact repeats. Identical values can stand only once. Results filed as inconclusive are left out. The source made the active and inactive calls. The calls were made as follows, unless noted: active = hit-call score of the fitted dose curve at least 0.9, where 1 is the maximum; inconclusive = response in the unintended direction; inactive = score below 0.9.

Sequence of Nuclear respiratory factor 1 (Homo sapiens) (Q16656 whole entry, looked up): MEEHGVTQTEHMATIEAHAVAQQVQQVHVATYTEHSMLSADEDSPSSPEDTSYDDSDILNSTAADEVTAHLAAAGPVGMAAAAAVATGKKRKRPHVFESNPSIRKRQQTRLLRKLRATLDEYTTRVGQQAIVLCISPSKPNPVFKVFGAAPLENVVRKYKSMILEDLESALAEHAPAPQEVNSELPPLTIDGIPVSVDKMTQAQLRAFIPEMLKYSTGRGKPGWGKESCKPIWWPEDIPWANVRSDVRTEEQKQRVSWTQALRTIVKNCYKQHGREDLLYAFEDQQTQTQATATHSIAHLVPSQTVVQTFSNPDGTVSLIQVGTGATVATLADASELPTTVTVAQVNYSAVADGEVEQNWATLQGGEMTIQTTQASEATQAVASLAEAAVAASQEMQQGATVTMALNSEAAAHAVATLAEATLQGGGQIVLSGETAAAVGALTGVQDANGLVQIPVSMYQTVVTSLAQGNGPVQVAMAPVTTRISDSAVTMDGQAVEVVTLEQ
Sequence of human Retinoid X Receptor beta (RXRb), RXRB (gene 6257) (P28702 whole entry, looked up, the tested form may be a part): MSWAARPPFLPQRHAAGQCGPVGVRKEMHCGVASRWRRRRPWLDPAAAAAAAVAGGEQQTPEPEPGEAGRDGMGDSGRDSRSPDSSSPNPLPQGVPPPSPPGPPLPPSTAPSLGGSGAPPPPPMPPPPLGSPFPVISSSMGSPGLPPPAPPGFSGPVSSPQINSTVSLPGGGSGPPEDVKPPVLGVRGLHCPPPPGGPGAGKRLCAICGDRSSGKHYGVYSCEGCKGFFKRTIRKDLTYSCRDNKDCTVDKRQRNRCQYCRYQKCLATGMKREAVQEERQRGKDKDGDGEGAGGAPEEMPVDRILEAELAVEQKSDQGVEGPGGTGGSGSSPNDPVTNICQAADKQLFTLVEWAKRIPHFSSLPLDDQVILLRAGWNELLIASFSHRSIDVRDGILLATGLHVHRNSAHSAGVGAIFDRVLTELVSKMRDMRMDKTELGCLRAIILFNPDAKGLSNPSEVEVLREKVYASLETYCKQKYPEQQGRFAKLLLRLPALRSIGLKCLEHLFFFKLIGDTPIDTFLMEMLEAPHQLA
Sequence of Cellular tumor antigen p53 (Homo sapiens) (P04637 whole entry, looked up): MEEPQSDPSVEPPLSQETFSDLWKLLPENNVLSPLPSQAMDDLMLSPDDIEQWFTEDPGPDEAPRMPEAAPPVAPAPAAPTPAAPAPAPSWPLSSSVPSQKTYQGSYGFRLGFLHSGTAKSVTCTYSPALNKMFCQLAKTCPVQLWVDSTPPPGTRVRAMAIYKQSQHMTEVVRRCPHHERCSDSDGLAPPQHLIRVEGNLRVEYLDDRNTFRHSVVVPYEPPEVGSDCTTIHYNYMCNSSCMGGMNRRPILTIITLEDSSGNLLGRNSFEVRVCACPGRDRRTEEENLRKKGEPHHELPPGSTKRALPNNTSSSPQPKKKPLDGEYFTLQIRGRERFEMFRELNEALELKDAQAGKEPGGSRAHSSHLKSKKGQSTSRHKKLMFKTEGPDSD
Sequence of Retinoic acid receptor RXR-alpha (Homo sapiens) (P19793 whole entry, looked up, the tested form may be a part): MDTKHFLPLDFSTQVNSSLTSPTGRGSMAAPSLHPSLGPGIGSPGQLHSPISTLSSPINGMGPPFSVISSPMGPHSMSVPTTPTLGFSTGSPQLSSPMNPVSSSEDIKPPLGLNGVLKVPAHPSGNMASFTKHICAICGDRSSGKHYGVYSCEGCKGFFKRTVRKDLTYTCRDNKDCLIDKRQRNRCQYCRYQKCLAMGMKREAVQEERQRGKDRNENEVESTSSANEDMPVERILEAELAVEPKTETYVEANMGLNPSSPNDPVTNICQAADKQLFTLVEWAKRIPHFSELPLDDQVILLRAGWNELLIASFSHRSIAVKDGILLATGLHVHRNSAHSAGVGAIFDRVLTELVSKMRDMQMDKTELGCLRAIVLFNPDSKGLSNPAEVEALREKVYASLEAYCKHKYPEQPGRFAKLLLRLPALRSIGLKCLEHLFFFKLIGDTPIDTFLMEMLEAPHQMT

Consider `BrCBr`, for which the molecule was called inactive in experiment [1], in experiment [2], in experiment [3], in [4], in experiment [5] and in experiment [6]. Further, the call in experiment [7], in [8], in experiment [9], in [10], in experiment [11] and in [12] was inactive. Also, the molecule was called inactive in [13] and in experiment [14].

Turning to `c1cc(OCC2CO2)ccc1Cc1ccc(OCC2CO2)cc1` (stereo unspecified), the call in [1], in [3], in experiment [15], in experiment [6], in experiment [7] and in experiment [8] was inactive. The molecule was classed as inactive in experiment [16], in experiment [9], in experiment [17], in [19], in experiment [20] and in experiment [10]. Moreover, the result in experiment [12] and in [13] was inactive. Also, the concentration at half-maximal activity (AC50) in [2] is 33.4 µM (active); in experiment [5] it was 51.5 µM (active); in experiment [18], 20.6 µM (active); in experiment [11] it was 75.1 µM (active) and 79.5 µM (active); in [14] it was 65.9 µM (active) and 82.3 µM (active).

For the molecule `Cc1ncc(C[n+]2csc(CCO)c2C)c(N)n1`, the molecule was called inactive in experiment [1], in [2], in experiment [5], in [15], in [7] and in experiment [8]. Moreover, the result in experiment [9], in experiment [17], in experiment [10], in experiment [11], in experiment [12] and in [13] was inactive. In addition, in [14], the outcome was inactive.

As for `CC(C)CCCCCCCOP(=O)(Oc1ccccc1)Oc1ccccc1`, the call in experiment [1], in [2], in [3], in experiment [5], in experiment [15] and in experiment [6] was inactive. For the same molecule, the result in experiment [16], in experiment [9], in experiment [17], in experiment [20], in experiment [10] and in experiment [12] was inactive. Besides, the result in experiment [13] was inactive. Moreover, the half-maximal activity concentration (AC50) in [18] was 0.711 µM (active).

`C=CC(=O)OC`: the molecule was called inactive in experiment [1], in experiment [2], in [4], in experiment [5], in experiment [6] and in experiment [8]. In addition, the call in [16], in [20], in [10], in [13] and in experiment [14] was inactive.

By AC50 is commonly meant the concentration giving half of the maximal activity seen.
